“And” between values parts separate entries of the source, which are not always exact repeats. Equal entries are not always repeated. The whole screen tested about 220,000 compounds, of which about 2,400 (1.1%) were called active. What follows is part of a selection rich in actives, with near analogues and random picks from the rest. Unmarked numbers belong to inactive results.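 Rule for the calls: active = inhibition above the campaign mean plus 3 SD over all tested compounds (cut at about 24% in these data); inactive = the rest.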
Experiment: reduced viability of JAK2V617F-dependent Ba/F3 cells, primary screen, JAK2V617F inhibitor project, cell-based, Ba/F3 EpoR-JAK2V617F, luminescence (AID 1446);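 note: cytokine-independent growth of Ba/F3 cells driven by EpoR plus mutant JAK2; 0% = DMSO-treated cells and 100% = JAK inhibitor I control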
Conditions: ATP luminescence, at 5.6 µM, hits give high values

Row | Compound | inhibition
1 | CSc1nc(N(C)NC(=O)c2cccc(C)c2)c2ccccc2n1 | 93.6% (active)
2 | Cc1[nH]n(C)c(=O)c1N=Nc1ccc(S(C)(=O)=O)cc1 | 1.06%
3 | CN(C)CCCNC(=O)/C=C/c1ccc(OCc2c(F)cccc2Cl)cc1 | 0.9%
4 | Cn1cc(C(=O)NCc2ccccc2F)cn1 | -6.67%
5 | CC(=O)c1cnc(-c2ccccc2)s1 | -0.87%
6 | Cn1c(SCC(=O)N/N=C/c2ccc(O)c(O)c2)nc2ccccc21 | 0.9%
7 | COc1ccc(C(=O)Nc2ccc(N3CCC(C)CC3)cc2)cc1Br | 1.71%
8 | COc1ccc(C(=O)NN(C)c2nc(-c3ccccc3)cc(C)c2S(C)(=O)=O)cc1 | 2.15%
9 | COc1ccc(-c2cc(C(F)(F)F)nc(SCC(=O)Nc3ccc4c(c3)OCO4)n2)cc1OC | 2.59%
10 | CC1=NNC(=O)C1CCC(=O)N/N=C(\C)c1ccc(Cl)cc1 (stereo unspecified) | -7.29%
11 | Cc1nc(CNS(=O)(=O)c2cc([N+](=O)[O-])ccc2C)cs1 | 0.63%
12 | Cc1ccc(NC(=O)CC2S/C(=N/N=C3\CCCc4ccccc43)NC2=O)cc1 (stereo unspecified) | -2.25%
13 | CC(=O)c1ccc(N2CCN(S(=O)(=O)c3c(C)[nH]c(=O)[nH]c3=O)CC2)cc1 | 2%
14 | CCn1c(/C=C/c2ccc([N+](=O)[O-])o2)nc2ccccc2c1=O | 40.5% (active)
15 | CCOc1ccc(S(=O)(=O)Nc2ccc(S(=O)(=O)Nc3cc(OC)ccc3OC)cc2)cc1 | 3.6%
16 | CCOC(=O)C(=Cc1ccccc1OC)C(=O)OCC | -2.52%
17 | COc1ccc(N2CCN(Cc3cc(=O)oc4ccc5ccccc5c34)CC2)cc1 | 0.19%
18 | COC(=O)Cn1c(O)c(N=NC(=O)OC)c2ccccc21 | -2.09%
19 | Cn1ccc(=Nc2ccc(NC(=O)c3ccc(N=c4ccn(C)c5ccc([N+](=O)[O-])cc45)cc3)cc2)cc1 | 34.4% (active)

Row | Compound | inhibition
20 | O=C(C[n+]1cc(-c2ccc(Cl)c(Cl)c2)n2c1CCC2)c1cccs1 | 4.8%
21 | Cc1c(CCC(=O)O)c(=O)oc2cc3occ(-c4ccccc4)c3cc12 | 2.82%
22 | Cc1ccc(Oc2ccc(N)cc2)cc1 | 0.92%
23 | S=c1[nH]c2ccccc2c2ccccc12 | -1.73%
24 | CCCOC(=O)c1[nH]c2c(c1C)C(=O)CC(c1cccs1)C2 (stereo unspecified) | 74.3% (active)
25 | N#C/C=C\Oc1ccc(Cl)cc1N | 28% (active)
26 | COc1ccc(Nc2nc(-c3ccccc3)cs2)cc1 | 1.67%
27 | CC1(C)OC(=O)C(=CSc2ccc(C(C)(C)C)cc2)C(=O)O1 | -1.81%
28 | O=S(=O)(Nc1n[nH]c(C(F)(F)F)n1)c1ccccc1 | -3.72%
29 | COc1cc(OC)nc(S(C)(=O)=O)n1 | -3.65%
30 | COc1ccc(C(=O)NNC(=S)NC(=O)c2ccccc2[N+](=O)[O-])cc1 | 0.22%
31 | O=C(CSc1nnc(SCc2ccc(F)cc2)s1)Nc1ccc(C(=O)O)cc1 | -3.83%
32 | O=C(Cn1nc(CNc2ccc(Cl)cc2)[n+]2c1CCCCC2)c1ccc(Cl)cc1 | 1.65%
33 | CSc1sc(C(=O)NC(=O)NCc2cccnc2)c(C)c1-c1ccon1 | -1.98%
34 | CC(C)(C)OC(=O)NCCCCCC(=O)N/N=C/c1coc2ccccc2c1=O | 0.8%
35 | O=C(COC(=O)CNS(=O)(=O)c1ccccc1)NC12CC3CC(CC(C3)C1)C2 | 2.17%
36 | O=C(Nc1ccccc1Cl)/C(Cl)=C(\Cl)S(=O)c1ccccc1 (stereo unspecified) | 102% (active)
37 | CCc1ccc(CN(C)Cc2nc(Cc3ccccc3)no2)nc1 | 1.45%
38 | Cc1ccc(C(=O)C[n+]2cc(-c3ccccc3)n3c2CCCCC3)cc1 | 69.4% (active) and 87.4% (active)

Row | Compound | inhibition
39 | CCCC(=O)Nc1nc2ccc(NC(=O)c3cccnc3)cc2s1 | 2.04%
40 | Cc1ccccc1-c1nc(C#N)c(NCc2ccco2)o1 | 0.66%
41 | COc1cccc(OC)c1C(=O)Nc1ccc(N2CCCCC2)cc1 | -0.78%
42 | COc1ccc(Nc2oc(-c3ccccc3Cl)nc2C#N)cc1 | 50.8% (active)
43 | COc1ccc(Nc2cc(C)nc(-n3nc(C)cc3C)n2)cc1 | 76.7% (active)
44 | CC(=O)Nc1ccc(C(=O)/C=C/c2ccc[nH]2)cc1 | 0.42%
45 | COC(=O)CNC(=O)c1ccccc1F | -2.64%
46 | C/C(=N\NC(=O)c1cccc(N2CCCC2=O)c1)c1ccc(N)cc1 | 0.87%
47 | Cn1c(-c2ccc(F)cc2)cnc1SCC(=O)NNC(=O)Cc1ccccc1 | 0.3%
48 | O=c1oc2ccccc2cc1-c1cn(-c2ccccc2)c(=S)[nH]1 | 35.7% (active)
49 | CN(C)c1ccc(Nc2c3c4c(cccc4n(C)c2=O)C(=O)c2ccccc2-3)cc1 | 2.4%
50 | COc1cc(OC)c(C(=O)NC2CC(C)(C)NC(C)(C)C2)cc1OC | -0.48%
51 | Cc1nccn1CC(=O)N/N=C/c1ccc(O)c(O)c1 | -3.5%
52 | Cc1cccc(NC(=O)c2ccc([N+](=O)[O-])o2)c1 | 38.7% (active)
53 | COc1ccc(C(=O)C[n+]2ccc(N)c(C)c2C)cc1 | 97.4% (active)
54 | Cc1ccc(CNC(=O)C2CC(c3ccccc3[N+](=O)[O-])=NO2)o1 (stereo unspecified) | -5.08%
55 | Oc1ccc(/C=N/Nc2ccc(C(F)(F)F)cn2)cc1O | 72% (active)
56 | COc1ccc2c(c1OC)C(=O)OC2c1c(O)nc(SC)n(-c2ccccc2)c1=O (stereo unspecified) | -4.02%

Source: PubChem BioAssay AID1446 (The Scripps Research Institute Molecular Screening Center, 2008)
